# Key:
# Experiment in all cases: DAPPL (digital affinity profiling via proximity ligation, sequencing); 10 mM Tris-HCl pH 7.5, 50 mM NaCl, 1 mM DTT, 4% glycerol, room temperature, 30 min; GST-TFs on glutathione beads, 16-mer random dsDNA library, 0.1% formaldehyde crosslink after washing; high values mean tight binding
# Conditions in all cases: protein: recombinant; tags: N-terminal GST; dsDNA, one strand shown
# FLI1 = target: T1, FLI1 (Homo sapiens, UniProt Q01543 1-452)
# T1 sequence: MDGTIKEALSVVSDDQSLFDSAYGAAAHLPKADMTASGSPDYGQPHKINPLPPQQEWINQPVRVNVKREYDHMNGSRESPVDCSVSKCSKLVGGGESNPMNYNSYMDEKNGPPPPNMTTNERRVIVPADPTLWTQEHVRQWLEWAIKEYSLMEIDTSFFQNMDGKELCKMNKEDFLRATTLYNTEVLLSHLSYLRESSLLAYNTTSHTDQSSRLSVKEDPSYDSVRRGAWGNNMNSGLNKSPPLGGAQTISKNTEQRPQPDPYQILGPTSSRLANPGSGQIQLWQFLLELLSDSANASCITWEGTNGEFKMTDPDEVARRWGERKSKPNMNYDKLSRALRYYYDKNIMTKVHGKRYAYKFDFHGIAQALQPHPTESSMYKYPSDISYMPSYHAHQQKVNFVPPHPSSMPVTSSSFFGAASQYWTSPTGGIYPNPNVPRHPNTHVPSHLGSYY
# In short: (§1)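 Pools of DNA-barcoded human transcription factors, expressed in yeast as GST fusions on glutathione beads and combined with a tag-only sample, were incubated with 200 nmole of a 16-mer random double-stranded DNA library. Incubation took 30 min at room temperature in Tris/NaCl/DTT/glycerol buffer and was followed by washing, 0.1% formaldehyde crosslinking, proximity ligation (BsaI/T4 ligase, 1 h, 37 °C), PCR amplification and sequencing on an Illumina NextSeq500. Binding signal is the ratio of a hexamer's read frequency for a factor to its frequency for the tag-only sample.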
# ELK1 = target: T2, ELK1 (Homo sapiens, UniProt P19419 1-428)
# T2 sequence: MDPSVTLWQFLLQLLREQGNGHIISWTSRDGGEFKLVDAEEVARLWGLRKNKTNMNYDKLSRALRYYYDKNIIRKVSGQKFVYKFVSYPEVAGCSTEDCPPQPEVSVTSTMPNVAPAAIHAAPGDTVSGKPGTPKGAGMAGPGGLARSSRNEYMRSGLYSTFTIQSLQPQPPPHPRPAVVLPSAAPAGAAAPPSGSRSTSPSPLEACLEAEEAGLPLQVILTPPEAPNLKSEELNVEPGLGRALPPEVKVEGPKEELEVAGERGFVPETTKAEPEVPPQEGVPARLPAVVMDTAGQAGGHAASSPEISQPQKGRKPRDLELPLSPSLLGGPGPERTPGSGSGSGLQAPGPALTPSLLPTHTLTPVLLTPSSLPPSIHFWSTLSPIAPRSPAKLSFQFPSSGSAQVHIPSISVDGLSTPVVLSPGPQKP
# In short: as §1
# GABPA = target: T3, GABPA (Homo sapiens, UniProt Q06546 1-454)
# T3 sequence: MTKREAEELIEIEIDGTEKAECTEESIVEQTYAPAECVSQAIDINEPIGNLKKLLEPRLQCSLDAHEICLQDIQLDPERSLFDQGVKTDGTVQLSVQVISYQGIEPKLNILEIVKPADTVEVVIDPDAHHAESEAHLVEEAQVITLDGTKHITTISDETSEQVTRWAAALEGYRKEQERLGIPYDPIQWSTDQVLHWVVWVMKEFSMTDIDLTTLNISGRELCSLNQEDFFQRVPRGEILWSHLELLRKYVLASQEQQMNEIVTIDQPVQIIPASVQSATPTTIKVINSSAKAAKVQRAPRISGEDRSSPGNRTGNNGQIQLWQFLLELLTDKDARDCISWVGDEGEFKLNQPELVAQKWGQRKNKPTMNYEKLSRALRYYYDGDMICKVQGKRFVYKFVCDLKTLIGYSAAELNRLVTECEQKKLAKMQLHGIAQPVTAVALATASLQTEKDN
# In short: as §1
# ERG = target: T4, ERG (Homo sapiens, UniProt P11308 1-479)
# T4 sequence: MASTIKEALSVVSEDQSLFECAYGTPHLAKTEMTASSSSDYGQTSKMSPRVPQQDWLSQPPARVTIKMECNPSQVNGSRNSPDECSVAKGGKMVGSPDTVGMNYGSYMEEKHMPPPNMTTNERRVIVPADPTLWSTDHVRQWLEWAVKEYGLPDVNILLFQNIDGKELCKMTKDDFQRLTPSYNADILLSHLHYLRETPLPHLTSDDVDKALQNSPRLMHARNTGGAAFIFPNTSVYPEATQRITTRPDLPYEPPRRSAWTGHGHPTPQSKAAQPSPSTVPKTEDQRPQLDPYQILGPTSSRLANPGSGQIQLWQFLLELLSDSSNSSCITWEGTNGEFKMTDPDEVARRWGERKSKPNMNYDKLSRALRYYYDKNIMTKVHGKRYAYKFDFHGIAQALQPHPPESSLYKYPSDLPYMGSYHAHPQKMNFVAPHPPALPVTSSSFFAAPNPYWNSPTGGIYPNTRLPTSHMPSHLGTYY
# In short: as §1
# ELF1 = ELF1 (Homo sapiens, UniProt P32519 1-619)
# ELF1, sequence (P32519 whole entry): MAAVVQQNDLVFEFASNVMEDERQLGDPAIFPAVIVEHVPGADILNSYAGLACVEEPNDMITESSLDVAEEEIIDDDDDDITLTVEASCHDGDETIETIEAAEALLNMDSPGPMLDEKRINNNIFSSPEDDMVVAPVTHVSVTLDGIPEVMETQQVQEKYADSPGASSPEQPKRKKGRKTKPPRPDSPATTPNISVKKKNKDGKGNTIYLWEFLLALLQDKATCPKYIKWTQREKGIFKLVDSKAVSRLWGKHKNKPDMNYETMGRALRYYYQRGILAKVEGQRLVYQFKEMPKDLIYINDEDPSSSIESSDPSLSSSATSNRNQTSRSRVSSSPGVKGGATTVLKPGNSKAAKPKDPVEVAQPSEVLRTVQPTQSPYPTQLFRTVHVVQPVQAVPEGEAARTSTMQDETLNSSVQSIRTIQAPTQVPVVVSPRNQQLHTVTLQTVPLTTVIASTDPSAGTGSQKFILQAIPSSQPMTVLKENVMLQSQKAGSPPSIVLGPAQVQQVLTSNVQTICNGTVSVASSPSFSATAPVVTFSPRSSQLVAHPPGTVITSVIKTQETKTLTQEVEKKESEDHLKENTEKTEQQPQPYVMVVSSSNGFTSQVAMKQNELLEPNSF
# In short: as §1
# EHF = target: T5, EHF (Homo sapiens, UniProt Q9NZC4 1-300)
# T5 sequence: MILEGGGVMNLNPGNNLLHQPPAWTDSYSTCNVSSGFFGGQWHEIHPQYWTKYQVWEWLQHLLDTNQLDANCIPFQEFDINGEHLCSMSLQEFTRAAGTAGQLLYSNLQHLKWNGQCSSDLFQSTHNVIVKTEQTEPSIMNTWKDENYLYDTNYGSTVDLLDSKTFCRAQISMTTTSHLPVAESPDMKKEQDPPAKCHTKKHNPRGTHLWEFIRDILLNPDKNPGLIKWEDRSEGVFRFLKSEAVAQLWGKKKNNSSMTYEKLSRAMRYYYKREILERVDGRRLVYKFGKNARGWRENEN
# In short: as §1
# SPI1 = SPI1 (Homo sapiens, UniProt P17947 1-270)
# In short: as §1
# SPIB = SPIB (Homo sapiens, UniProt Q01892 1-262)
# SPIB, sequence (Q01892 whole entry): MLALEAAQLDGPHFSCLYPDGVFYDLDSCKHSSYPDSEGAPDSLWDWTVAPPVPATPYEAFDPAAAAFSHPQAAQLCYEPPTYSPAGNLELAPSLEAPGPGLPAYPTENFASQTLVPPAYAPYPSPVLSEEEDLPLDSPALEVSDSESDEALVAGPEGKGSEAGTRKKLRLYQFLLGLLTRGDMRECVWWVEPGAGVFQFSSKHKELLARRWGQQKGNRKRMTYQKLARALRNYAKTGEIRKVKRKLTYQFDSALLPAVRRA
# In short: as §1
# ELK3 = target: T6, ELK3 (Homo sapiens, UniProt P41970 1-407)
# T6 sequence: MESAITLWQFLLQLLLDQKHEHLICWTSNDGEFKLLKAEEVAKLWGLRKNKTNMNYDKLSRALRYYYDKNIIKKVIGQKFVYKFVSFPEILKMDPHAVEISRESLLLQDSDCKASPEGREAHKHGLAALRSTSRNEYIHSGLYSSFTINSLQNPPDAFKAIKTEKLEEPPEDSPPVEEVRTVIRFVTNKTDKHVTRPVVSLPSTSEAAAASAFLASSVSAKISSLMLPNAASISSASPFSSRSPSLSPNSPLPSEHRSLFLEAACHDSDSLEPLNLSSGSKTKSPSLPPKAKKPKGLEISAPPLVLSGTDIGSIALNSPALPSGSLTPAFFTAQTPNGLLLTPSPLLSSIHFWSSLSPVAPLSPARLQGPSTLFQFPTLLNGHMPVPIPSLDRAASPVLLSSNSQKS
# In short: as §1
sequence,measurement,setting,value
AAAAAC,binding signal,FLI1,"1.31 fold enrichment (6-mer frequency, TF over GST control)"
same,binding signal,ELK1,"1.12 fold enrichment (6-mer frequency, TF over GST control)"
same,binding signal,GABPA,"1.26 fold enrichment (6-mer frequency, TF over GST control)"
same,binding signal,ERG,"1.26 fold enrichment (6-mer frequency, TF over GST control)"
same,binding signal,ELF1,"1.23 fold enrichment (6-mer frequency, TF over GST control)"
same,binding signal,EHF,"1.28 fold enrichment (6-mer frequency, TF over GST control)"
same,binding signal,SPI1,"1.46 fold enrichment (6-mer frequency, TF over GST control)"
same,binding signal,SPIB,"1.24 fold enrichment (6-mer frequency, TF over GST control)"
same,binding signal,ELK3,"1.31 fold enrichment (6-mer frequency, TF over GST control)"

# — publication PMC7862700, “An all-to-all approach to the identification of sequence-specific readers for epigenetic DNA modifications on cytosine”
